Reference: PubChem BioAssay AID624305 (National Center for Advancing Translational Sciences (NCATS), 2012)
Records with an inconclusive call do not appear. Calls of active or inactive are those of the source. The call rests on the fitted dose curve; in most records, active means well fitted activation curve with a large enough effect; inconclusive means small, poorly fitted or top-dose-only effect; inactive means no such curve, though single readings can be large or run the other way.

Assay: qHTS assay for re-activators of p53 using a Luc reporter: Hit Validation; further: nearly all actives have a fitted effect of over 75% in size; on activation: 0% is about no effect
Details: p53-responsive luciferase reporter cells, luminescence, H1299 line expressing heat-sensitive Ala138Val p53; series mostly up to 46.1 µM; activation: at the top concentration
Summary of the method: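 H1299 (p53-null) cells stably carrying p53-A138V and a BP100-luciferase reporter, 1000 cells/well, treated 24 h at 37 deg C. Compounds at several concentrations, 1:5 dilution; nocodazole control; luminescence read after 10 min with detection reagent.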
Potency means the concentration at half of the fitted maximal effect.

Potency, active:
Cc1nn(-c2ccccc2)c(C)c1/C=N/Nc1nc2ccccc2[nH]1 0.731 µM, COc1ccc(C2=NN(C(C#N)c3ccc(OC)cc3)C(c3ccccc3)C2)cc1 (stereo not given) 14.6 µM, N/C(=N\OC(=O)c1cc(Cl)ccc1Cl)c1ccccn1 0.92 µM, COC(=O)CSc1nc2cc(OC)ccc2cc1C#N 9.2 µM, Fc1ccccc1OCCSc1nnnn1-c1ccccc1 0.82 µM, Cn1c(C(=O)Nc2ccc3c(c2)OCCO3)cc2sccc21 5.8 µM, Cc1ncsc1C(=O)Nc1nc2c(s1)CCCC2 1.84 µM, C/C(=N\NC(=O)c1ccc(F)cc1)c1ccccn1 2.06 µM, Cn1c(=N)n(CC(=O)c2ccc(Cl)c(Cl)c2)c2ccccc21 0.58 µM, Cc1cc(NC(=O)c2ccc3nccnc3c2)ccc1Br 4.11 µM, CCOc1ccc(NC(=O)c2cnsn2)cc1 2.31 µM

activation, inactive:
O=C(NNC(=O)c1ccc(Cl)cc1Cl)c1ccncc1 -28.8% [at 9.22 µM], C=CCOc1c(Br)cc(CNCCCN2CCOCC2)cc1OC -24%, COc1ccc(-c2nc(-c3ccc(NC(=O)c4ccncc4)cc3)no2)cc1OC -19.3%, CCCCC(=O)Nc1cccc(NC(=S)NC(=O)Cc2ccccc2)c1 -23.4%, CCCCOC(=O)c1ccc(NC(=O)CSc2nncn2C)cc1 41.1%, O=[N+]([O-])c1ccc(/C=N/NC(=S)Nc2ccccc2F)o1 21.4%, O=C(Nc1nnc(-c2cccs2)o1)c1cccc(Oc2ccccc2)c1 -32.3%, CC1C(=O)CCN(C(C)(C)C)C1C (stereo not given) 5.21%, Oc1ccc(N=Cc2c(O)ccc3ccccc23)cc1 8.85%
